A selection: hits, their analogues and other compounds. The true share with any hit is near 2.4%.
TLR4 MyD88 comp: inhibitors of human TLR4-MyD88 binding. O00206+Q99836. HeLa CL3-4 TLR4/MyD88 BLA complementation, FRET ratio. inhibition, % at 8.4 µM. 200,000 tested, 0.18% active. AID 861; in the data active = inhibition above about 25%;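 note: 0% = vehicle and 100% = reference inhibitor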
ANO1 block: mouse TMEM16A channel inhibition, primary screen; Q8BHY3; HEK293 TMEM16A/YFP iodide influx fluorescence, ionomycin; normalized B-score (activity score, 25-100; higher = stronger inhibition) at 10 µM; 310,000 tested, 1.2% active; AID 588511;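 active = ratio plate-corrected score three or more library SD toward inhibition, starting fluorescence score within five deviations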;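 note: score derived from kinetic fluorescence span divided by baseline fluorescence per well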
HTR2A ag: mouse HTR2A agonism via beta-arrestin recruitment; P35363; CHO-K1 mHTR2A beta-arrestin complementation, luminescence; percent of 30 µM serotonin response; activation, % at 7.6 µM; 360,000 tested, 0.66% active; AID 624169;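 active = activation above a run cutoff, the mean activation of all tested compounds plus 3 SD, cut at about 14% in these data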;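 note: 0% = plate median of compound wells and 100% = 30 µM serotonin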
TLR9-MyD88 inh: blocks human TLR9 binding to MyD88; 340,000 tested, 0.21% active; inhibition, % at 4.98 µM; CHO BLA complementation TLR9-MyD88, CCF4 FRET ratio; AID 504734; Q9NR96+Q99836;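 active = inhibition above the mean over all tested compounds plus 3 SD, cut at about 21% in these data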;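 note: 0% = DMSO only wells and 100% = clavulanate BLA inhibitor control wells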
NOD2 RIPK2 PPI: NOD2-RIPK2 protein interaction inhibition; CHO BLA complementation NOD2-RIPK2, CCF4 ratio; inhibition, % at 4.98 µM; 360,000 tested, 0.38% active; AID 624267; in the data active = inhibition above about 21%;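 note: 0% = vehicle only and 100% = reference blocker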
Target sequence (O43353 whole entry, looked up): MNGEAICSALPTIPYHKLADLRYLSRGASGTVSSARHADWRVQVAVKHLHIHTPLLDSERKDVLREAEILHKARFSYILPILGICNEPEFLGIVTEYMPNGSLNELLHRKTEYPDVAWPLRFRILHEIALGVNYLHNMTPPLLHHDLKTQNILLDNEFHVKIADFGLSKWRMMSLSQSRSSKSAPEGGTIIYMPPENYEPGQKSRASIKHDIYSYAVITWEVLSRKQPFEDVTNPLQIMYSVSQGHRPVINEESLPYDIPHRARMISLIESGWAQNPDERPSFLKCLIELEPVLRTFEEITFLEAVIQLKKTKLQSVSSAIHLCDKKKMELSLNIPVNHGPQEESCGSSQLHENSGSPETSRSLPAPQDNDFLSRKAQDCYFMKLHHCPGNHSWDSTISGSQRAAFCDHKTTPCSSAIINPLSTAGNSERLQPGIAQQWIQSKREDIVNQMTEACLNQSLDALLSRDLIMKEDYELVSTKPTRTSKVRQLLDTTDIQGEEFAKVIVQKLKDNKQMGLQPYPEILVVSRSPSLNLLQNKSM
TMEM16A act: activates or potentiates the mouse TMEM16A chloride channel. HEK293 TMEM16A/YFP-H148Q/I152L, iodide quench fluorescence; active compounds read low. B-score at 10 µM. 340,000 tested, 0.3% active;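 active = fluorescence-ratio B-score plate-corrected deviation score at least 3 library SD below zero, with starting fluorescence score within 5 deviations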;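 note: channel opened by trigger with iodide after compound preincubation; score built on the fluorescence ratio of max minus min over baseline; more negative score means more quench and so TMEM16A activation or potentiation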
* = called active by the depositor.

How did CCN(CCO)c1ccc(N=Cc2c(O)n(C)c(=S)[nH]c2=O)cc1 do in these assays?
ANO1 block: inactive; HTR2A ag: 2; NOD2 RIPK2 PPI: -8; TMEM16A act: -10*

Results for CCCCn1c(=O)c(C(=O)NCc2ccco2)c(O)c2ccccc21 ?
TLR4 MyD88 comp: -3; ANO1 block: inactive; HTR2A ag: 2; TLR9-MyD88 inh: -11; NOD2 RIPK2 PPI: -16; TMEM16A act: inactive

What do the screens show for `CCOC(=O)c1cc2c(cn1)[nH]c1ccccc12`?
TLR4 MyD88 comp: 7; ANO1 block: inactive; HTR2A ag: 1; TLR9-MyD88 inh: 6; NOD2 RIPK2 PPI: -8; TMEM16A act: inactive

How did CNc1ccc2oc(C[C@H]3O[C@@]4(CC[C@H]3C)O[C@H]([C@H](C)C(=O)c3ccc[nH]3)[C@H](C)C[C@H]4C)nc2c1C(=O)O do in these assays?
ANO1 block: 100*; HTR2A ag: -6; TLR9-MyD88 inh: -13; NOD2 RIPK2 PPI: -17; TMEM16A act: -37*

Results for C=CCC1(CCCCC)C(=O)NC(=S)NC1=O ?
HTR2A ag: -1; TLR9-MyD88 inh: 5; NOD2 RIPK2 PPI: -5; TMEM16A act: inactive

Results for Oc1ccccc1-[n+]1c(-c2ccccc2)cc(-c2ccccc2)cc1-c1ccccc1 ?
ANO1 block: inactive; HTR2A ag: -5; TLR9-MyD88 inh: -19; NOD2 RIPK2 PPI: 0; TMEM16A act: inactive

What do the screens show for `CCCCCn1c(=O)c(C(=O)Nc2cnccn2)c(O)c2ccccc21`?
TLR4 MyD88 comp: -15; ANO1 block: inactive; HTR2A ag: -1; TLR9-MyD88 inh: 2; NOD2 RIPK2 PPI: 0; TMEM16A act: -6.5*

What do the screens show for `CCC(C)/C=C(C)/C=C/C1=CC2=C(Cl)C(=O)C(C)(OC(C)=O)C(=O)C2=CO1` (centres undefined)?
TLR4 MyD88 comp: -6; ANO1 block: 100*; HTR2A ag: -1; TLR9-MyD88 inh: 7; NOD2 RIPK2 PPI: -7; TMEM16A act: inactive

How did CCN1C(=O)C(=Cc2ccc(N3CCOCC3)o2)C(=O)N(CC)C1=S do in these assays?
ANO1 block: inactive; HTR2A ag: -2; TLR9-MyD88 inh: -6; NOD2 RIPK2 PPI: 6; TMEM16A act: -5.5*

Results for C[C@H](CO)N1C[C@H](C)[C@@H](CN(C)C(=O)Oc2ccc3ccccc3c2)OCc2cnnn2CCCC1=O ?
HTR2A ag: -2; TLR9-MyD88 inh: 13; NOD2 RIPK2 PPI: 3

How did CN1CCN(C(=O)O[C@H]2c3nccnc3C(=O)N2c2ccc(Cl)cn2)CC1 do in these assays?
ANO1 block: inactive; HTR2A ag: 3; TLR9-MyD88 inh: 0; NOD2 RIPK2 PPI: -12; TMEM16A act: inactive

What do the screens show for `C/C(CC(c1ccccc1)c1c(O)c2ccccc2oc1=O)=N\Nc1ccc([N+](=O)[O-])cc1[N+](=O)[O-]` (centres undefined)?
ANO1 block: 25*; HTR2A ag: -4; TLR9-MyD88 inh: -6; NOD2 RIPK2 PPI: -3; TMEM16A act: inactive

How did CCCCCC1(C(C)C)C(=O)NC(=S)NC1=O do in these assays?
HTR2A ag: 0; TLR9-MyD88 inh: -2; NOD2 RIPK2 PPI: 11; TMEM16A act: inactive

Results for COc1ccc2c(c1O)-c1c(OC)c(OC)cc3c1[C@H](C2)N(C)CC3 ?
ANO1 block: inactive; HTR2A ag: -3; TLR9-MyD88 inh: -6; NOD2 RIPK2 PPI: 3; TMEM16A act: inactive

How did N#Cc1ccc2nc(-c3ccc(CN4CCC(n5c(=O)[nH]c6ccccc65)CC4)cc3)c(-c3ccccc3)nc2c1 do in these assays?
HTR2A ag: 2; NOD2 RIPK2 PPI: 3

What do the screens show for `Cc1cc(OCC(=O)N[C@H](C(=O)O)c2ccccc2)c2c3c(c(=O)oc2c1)CCC3`?
ANO1 block: inactive; HTR2A ag: -4; TLR9-MyD88 inh: 5; NOD2 RIPK2 PPI: -4; TMEM16A act: -16*

What do the screens show for `CC1CN=C(Nc2ccc(F)cc2)S1` (centres undefined)?
TLR4 MyD88 comp: 4; ANO1 block: inactive; HTR2A ag: 1; TLR9-MyD88 inh: -5; NOD2 RIPK2 PPI: 2; TMEM16A act: -4.6*

What do the screens show for `CC(C)C[C@H]1C(=O)N2CCC[C@H]2[C@]2(O)O[C@](NC(=O)[C@@H]3C=C4c5cccc6[nH]cc(c56)C[C@H]4N(C)C3)(C(C)C)C(=O)N12`?
ANO1 block: inactive; HTR2A ag: 49*; TLR9-MyD88 inh: -15; NOD2 RIPK2 PPI: 0; TMEM16A act: inactive

How did CCC(=NCCCN(CC)CC)c1c(O)n(C2CCCCC2)c(=O)[nH]c1=O do in these assays?
TLR4 MyD88 comp: -11; ANO1 block: 100*; HTR2A ag: 4; TLR9-MyD88 inh: 3; NOD2 RIPK2 PPI: -1; TMEM16A act: inactive

What do the screens show for `CC1CCN(S(=O)(=O)c2ccc(NN=C(C#N)C#N)cc2)CC1`?
TLR4 MyD88 comp: 11; ANO1 block: 100*

How did CSc1nnc([C@@H](N)Cc2c[nH]c3ccccc23)o1 do in these assays?
TLR4 MyD88 comp: -17; ANO1 block: inactive; HTR2A ag: 10; TLR9-MyD88 inh: 2; NOD2 RIPK2 PPI: 0; TMEM16A act: inactive

How did CN1C(=O)NC(=O)/C(=C\C=C\c2ccccc2[N+](=O)[O-])C1=O do in these assays?
TLR4 MyD88 comp: -2; ANO1 block: 25*

How did O=P(Oc1ccc(Cl)cc1)(N1CC1)N1CC1 do in these assays?
HTR2A ag: -3; TLR9-MyD88 inh: -2; NOD2 RIPK2 PPI: 9; TMEM16A act: inactive

Results for Cc1cc(C)cc(NC(=O)CCNC(=O)N2C[C@H]3C[C@@H](C2)c2cccc(=O)n2C3)c1 ?
ANO1 block: inactive; HTR2A ag: -1; TLR9-MyD88 inh: -1; NOD2 RIPK2 PPI: -1; TMEM16A act: inactive

How did [O-]c1ccccc1-[n+]1c(-c2ccccc2)cc(-c2ccccc2)cc1-c1ccccc1 do in these assays?
ANO1 block: 100*; HTR2A ag: -4; TLR9-MyD88 inh: -5; NOD2 RIPK2 PPI: -1; TMEM16A act: inactive

What do the screens show for `C/C(=N\Nc1ccccc1)c1c(O)n(C)c(=O)n(C)c1=O`?
TLR4 MyD88 comp: -4; ANO1 block: inactive; HTR2A ag: -1; TLR9-MyD88 inh: -2; NOD2 RIPK2 PPI: -6; TMEM16A act: inactive

Results for O=C1NC(=O)N(CCc2ccc(F)cc2)C(=O)/C1=C\C=C\c1ccccc1 ?
TLR4 MyD88 comp: -1; HTR2A ag: 5; TLR9-MyD88 inh: 5; NOD2 RIPK2 PPI: -11; TMEM16A act: inactive
